We go through 49 compounds from PubChem BioAssay AID1851 (National Center for Advancing Translational Sciences (NCATS), 2009).

Molecules are shown by their SMILES. In all, about 16,000 compounds went through this assay and about 5,700 (36%) were called active. Not shown: some 24% with an inconclusive outcome. The list shows a part of the results. Values without a mark were called inactive. Calls follow the shape of the dose curve; as a rule, active = well fitted curve in the direction sought with a large enough effect; inconclusive = small, poorly fitted or top-dose-only effect, or effect the other way; inactive = no such curve, though single readings can be large or run the other way.

A word on the AC50: it is the concentration giving half of the maximal activity seen.
% is scaled to controls: 0 for no effect and ±100 for the full control effect.

In this assay the target is Cytochrome P450 1A2 (Homo sapiens) (UniProt P05177). Kind of assay: Cytochrome panel assay with activity outcomes. As to conditions: recombinant CYP, pro-luciferin dealkylation, luminescence, p450-cyp1a2; series mostly up to 57.1 µM; activity, negative = inhibition: at the top concentration.
Chain of Cytochrome P450 1A2 (Homo sapiens) (P05177 whole entry, looked up): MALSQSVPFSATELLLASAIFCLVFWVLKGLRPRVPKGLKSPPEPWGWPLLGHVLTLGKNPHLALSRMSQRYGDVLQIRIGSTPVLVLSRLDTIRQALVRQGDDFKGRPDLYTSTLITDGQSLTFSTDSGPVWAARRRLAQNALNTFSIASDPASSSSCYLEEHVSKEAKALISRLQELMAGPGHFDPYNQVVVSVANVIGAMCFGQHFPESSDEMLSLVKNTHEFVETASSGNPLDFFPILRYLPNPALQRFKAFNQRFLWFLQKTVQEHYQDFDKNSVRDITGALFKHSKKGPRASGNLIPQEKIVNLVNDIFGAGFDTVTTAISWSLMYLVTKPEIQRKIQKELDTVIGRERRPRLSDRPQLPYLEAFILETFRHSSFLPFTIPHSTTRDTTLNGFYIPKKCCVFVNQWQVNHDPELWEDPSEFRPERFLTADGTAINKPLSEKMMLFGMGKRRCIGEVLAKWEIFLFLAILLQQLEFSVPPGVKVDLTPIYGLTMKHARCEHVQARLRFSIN
Regarding `COc1ccc(CNc2ccnc(-c3cccc(C#N)c3)n2)c(OC)c1`, the AC50 was 2.51 µM (active). The same measure, in the same setting: under `CN(Cc1ccco1)c1nc(-c2cccc(C#N)c2)nc2ccccc12` stands 0.1 µM (active). Take `CCCc1cc(=O)oc2cc(OCC(=O)N3CCc4ccccc43)ccc12`: the “activity, negative = inhibition” value was -18.1%.

Turning to `C[C@@H]1O[C@@H](n2cc(F)c(=O)[nH]c2=O)[C@H](O)[C@@H]1O`, the “activity, negative = inhibition” value was -4.19%. For the compound `COC(=O)[C@@]1(Cc2ccc(OC)cc2)[C@H]2c3cc(C(=O)N4CCCC4)n(Cc4cc(F)cc5c4OCOC5)c3C[C@H]2CN1C(=O)c1ccccc1`, the “activity, negative = inhibition” value is -16.7%. As to `CN(Cc1cnc2nc(N)nc(N)c2n1)c1ccc(C(=O)N[C@H](CCC(=O)O)C(=O)O)cc1`, the activity, negative = inhibition was -7.75% [at 25.6 µM]. In the case of `O=c1[nH][nH]c(C(F)(F)F)c1C=Nc1ccccc1`, the AC50 is 4.47 µM (active). The same measure, in the same setting: under `COCCn1c(=O)c(C)nc2cnc(Oc3cccc(Cl)c3)nc21` stands 12.6 µM (active). Regarding `CCCCCOc1ccc(C(=O)NCC2(c3ccccc3)CCOCC2)cc1`, the AC50 is 15.8 µM (active).

Regarding `CCOC(=O)C(C)CC(C)C(=O)N1CCOCCN(C(=O)C(C)CC(C)C(=O)OCC)CCOCC1` (centres undefined), the AC50 result is “inactive”.

`O=c1c(-c2cccs2)nc2cncnc2n1Cc1ccccc1`: the AC50 is 2.51 µM (active).

Turning to `CNc1nc(Cl)nc(NC(C)(C)C)n1`, the concentration at half-maximal activity (AC50) was 8.91 µM (active). On to `O=C(Nc1cccc(F)c1)N1CCCC2(CCN(C(=O)c3cnccn3)CC2)C1`, for which the “activity, negative = inhibition” value is -22.5%. Turning to `CS(=O)(=O)Nc1ccc(C(=O)N2CCN(c3ccccc3)CC2)cc1`, the “activity, negative = inhibition” value is -6.89%. For the compound `CN1CCN(c2ncc3nc(-c4ccccc4)c(=O)n(Cc4ccc(F)cc4)c3n2)CC1`, the “activity, negative = inhibition” value is -20%. With `CCc1cc2c(NCc3ccco3)ncnc2s1`, the AC50 is 2.51 µM (active).

With `CCN(CC)Cc1c(O)ccc2c(=O)c(Oc3ccccc3OC)coc12`, the “activity, negative = inhibition” value was 39.3%. Same read-out and setting: under `Cc1sc(NC(=O)C2CCCCC2C(=O)O)c(C(N)=O)c1C` (centres undefined) stands -17.7%.

For the compound `CCCc1nnc(SCC(=O)N2CCCCC2)n1CCCOC`, the “activity, negative = inhibition” value is -23.7%. Take `COc1ccc(C(=O)COC(=O)c2ccc(NC(=O)c3ccccc3)cc2)cc1`: the “activity, negative = inhibition” value was 2.4%. For `COc1ccc(S(N)(=O)=O)cc1C(=O)NCCCN1CCN(c2ccc(C)cc2)CC1`, the “activity, negative = inhibition” value is -4.28%. `COCCNc1nc(-c2ccc(N(C)C)cc2)nc2ccccc12`: the AC50 is 0.631 µM (active). `O=c1c(-c2cccs2)nc2cncnc2n1Cc1ccc(F)cc1`: the AC50 is 2.51 µM (active). Regarding `COc1cc(C(=O)OCC(=O)Nc2cc(C)on2)cc(OC)c1OC`, the “activity, negative = inhibition” value was -14.8%. Turning to `O=C(NC1CCCCCC1)c1cccs1`, the AC50 was 5.01 µM (active). Consider `Cc1ccc(OCC(=O)Nn2cnc3ccccc32)cc1`, for which the AC50 was 6.31 µM (active).

Turning to `O=S(=O)(c1ccccc1)N1CCC2(CCN(Cc3nccs3)CC2)CC1`, the “activity, negative = inhibition” value was 1.6%. Regarding `O=C(O)c1ccc(S(=O)(=O)N=Nc2c(O)[nH]c3ccccc23)cc1`, the activity, negative = inhibition is -11.7% [at 11.4 µM].

As to `CCOC(=O)Cn1c(CN(Cc2ccccc2)Cc2ccccc2)nc2c1c(=O)[nH]c(=O)n2C`, the “activity, negative = inhibition” value was -22.4%.

For the compound `Cc1ccc(COc2ccc(Br)cc2/C=N/O)cc1`, the AC50 is 1.58 µM (active). With `Cc1ccc(-c2csc(NC(=S)NC(=O)/C=C/c3ccco3)n2)cc1`, the half-maximal activity concentration (AC50) was 5.62 µM (active). For `Cc1cccc(C)c1NC(=O)C(c1ccccc1)N1CCC1=O` (centres undefined), the “activity, negative = inhibition” value was -1.16%. On to `C[N+](C)(N)CCC[N+](C)(C)N`, for which the activity, negative = inhibition is -12% [at 11.4 µM]. `Cc1noc(C)c1-c1cc(N(C)Cc2ccco2)ncn1`: the half-maximal activity concentration (AC50) is 3.16 µM (active).

For `CCC[C@H]1C(=O)N2C(N(C)C)=Nc3ccc(C)cc3N2C1=O`, the AC50 was 1.58 µM (active).

`Nc1c2c(=O)oc(-c3ccccc3)cc2nn1-c1ccccc1`: the concentration at half-maximal activity (AC50) was 2.24 µM (active). Consider `COC(=O)[C@@]1(Cc2ccc(OC)cc2)[C@@H]2[C@@H](CC(=O)[C@H]2CC(=O)C(=O)N2CCCC2)CN1C(=O)c1ccccc1`, for which the “activity, negative = inhibition” value is -20.3%. Turning to `COc1c2c(nc3ccccc13)O[C@H]([C@@](C)(O)CO)C2`, the AC50 is 12.6 µM (active). With `CN(Cc1ccco1)c1ncncc1-c1ccccc1Cl`, the concentration at half-maximal activity (AC50) is 25.1 µM (active). As to `Cn1cnc2c(NC3CCCC3)ncnc21`, the AC50 was 12.6 µM (active). For the compound `CCc1sc(N(C(=O)Cc2ccccc2)c2cccc(F)c2)nc1-c1ccc(C)cc1`, the “activity, negative = inhibition” value is -5.51%. Consider `COc1cc(/C=N/NC(=O)c2ccncc2)ccc1OC(=O)c1ccc([N+](=O)[O-])cc1`, for which the “activity, negative = inhibition” value is -4.43%.

For `CCn1c(SCC(=O)NC2CCCCC2)nc2c(c1=O)SC(C)C2` (centres undefined), the AC50 is 14.1 µM (active).

Take `Cn1c(SCC(=O)Nc2ccccc2)nc(O)cc1=O`: the “activity, negative = inhibition” value was -9.92%. As to `CCN1C(=O)[C@H]2[C@H]3[C@H](O)[C@H](O)C/C(=N/O[C@@H]4O[C@@H](COC(C)=O)[C@@H](OC(C)=O)[C@@H](OC(C)=O)[C@H]4OC(C)=O)[C@@H]3CC[C@@H]2C1=O`, the activity, negative = inhibition is -12.6% [at 11.4 µM]. Consider `Nc1c(N=Nc2cccc(Cl)c2)c(=O)[nH]n1-c1ccccc1`, for which the AC50 was 2 µM (active). In the case of `CCOC(=O)c1c(NC(=O)CCCN2CCOCC2)sc2c1CC(C)(C)OC2`, the AC50 was 14.1 µM (active). For `Cc1ccc(/C=C/C(=O)c2nc3ccccc3[nH]2)cc1`, the AC50 was 1.78 µM (active). Take `O=C(CSc1nnc(-c2ccncc2)n1Cc1ccccc1)Nc1nccs1`: the AC50 is 11.2 µM (active).
